Screening results: PubChem BioAssay, National Center for Advancing Translational Sciences (NCATS)
This is a sample that favours compounds with a hit; in the whole collection about 0.37% have one here.
TRPV1 agonist = HTS Assay for Compounds that Act as Agonists of the Vanilloid Receptor 1. Transient receptor potential cation channel subfamily V member 1 (Homo sapiens), Q8NER1. TRPV1-expressing cells, Fluo-8 calcium influx, agonist mode. activation, % at 8.33 µM. 0.19% of 320,000 active. AID 540275, 2011; in the data active = activation above about 80%; inconclusive = between about 30% and that limit; note: 0% is about no effect
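TRPV1-expressing cells were cultured overnight at 35.5C and loaded with Fluo-8 calcium dye for 40 to 90 min at room temperature. After a 10 s baseline, compound was added and calcium influx was read kinetically for 3 min (ex 480/em 520 nm).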
AT treatment = qHTS Assay for Identifying a Potential Treatment of Ataxia-Telangiectasia | F2112 A-T fibroblasts, KAP-1 phosphorylation AlphaLISA; neocarzinostatin DNA damage 30 min before lysis | Potency, µM (top dose mostly 57.5 µM), for the others: at the top dose activation, actives largely listed as activators | 0.19% of 320,000 active | AID 485349, 2010; note: potency is the fitted concentration of half-maximal effect; % of control where 0% means no effect; nearly all actives have a fitted effect of over 45% in size
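hTERT-immortalized A-T patient fibroblasts (F2112), 500 cells/well in OPTI-MEM, 1% FBS, got compounds for 60 min, then NCS for 30 min at 37C. Lysates were then assayed for phospho-KAP-1 by AlphaLISA (anti-pKAP1 donor, anti-KAP1 acceptor beads), 6 hr at 25C.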
S-ASM inh = Inhibitors of Secretory Acid Sphingomyelinase (S-ASM): qHTS; placental ASM, HMU-PC fluorogenic substrate, 60 min; Potency, µM (top dose mostly 57.5 µM), without a hit: at the highest dose activity change, negative = inhibition, most hits filed as inhibitors; Sphingomyelin phosphodiesterase (Homo sapiens), P17405; 0.006% of 340,000 active; note: potency is the fitted concentration of half-maximal effect
Target sequence (P17405 47-631 limits assumed): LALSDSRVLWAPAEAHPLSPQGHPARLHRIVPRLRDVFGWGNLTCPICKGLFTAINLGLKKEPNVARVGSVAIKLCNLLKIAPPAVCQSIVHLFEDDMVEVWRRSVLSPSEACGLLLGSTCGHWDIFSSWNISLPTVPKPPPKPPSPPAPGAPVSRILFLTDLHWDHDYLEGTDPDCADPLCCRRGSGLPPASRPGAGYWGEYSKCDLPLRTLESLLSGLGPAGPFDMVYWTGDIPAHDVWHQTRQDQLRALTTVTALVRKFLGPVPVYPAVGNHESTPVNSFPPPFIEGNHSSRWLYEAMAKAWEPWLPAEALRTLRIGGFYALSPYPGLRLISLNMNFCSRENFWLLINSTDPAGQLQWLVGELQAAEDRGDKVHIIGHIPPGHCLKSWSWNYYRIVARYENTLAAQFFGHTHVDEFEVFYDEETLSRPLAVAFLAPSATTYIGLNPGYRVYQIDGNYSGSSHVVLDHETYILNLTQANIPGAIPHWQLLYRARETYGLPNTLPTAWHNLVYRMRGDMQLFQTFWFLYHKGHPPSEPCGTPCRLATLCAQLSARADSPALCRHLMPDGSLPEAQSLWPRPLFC
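Fluorogenic HMU-PC substrate (9 uM final) is turned over by placental ASM in 60 min at 37 C after a 10 min compound preincubation. Reaction ended by alkaline stop (pH 10), with fluorescence read at 386/447 nm.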
TSG101-PTAP inh = qHTS Assay for Iinhibitors of HIV-1 Budding by Blocking the Interaction of PTAP/TSG101; Fluorescence polarization, FITC-PTAP peptide / Tsg101 binding; Potency, µM (titrated, usually from 115 µM), for the others: top-dose activity change, negative = inhibition, actives largely listed as inhibitors; 340,000 tested, under 10 active; AID 493005, 2010; active = well fitted inhibition curve with a large enough effect in the main read-out, with a control signal flat, not every such curve was filed as active; inconclusive = small, poorly fitted or top-dose-only effect, or effect the other way, or a change in a side signal; inactive = no such curve, though single readings can be large or run the other way; note: potency is the fitted concentration of half-maximal effect; % of control where 0% means no effect
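Fluorescence polarization binding of Tsg101 binding domain (10 uM final) to FITC-labeled PTAP peptide (50 nM final) in HEPES pH 7.5 buffer with NaCl, Tween 20, EDTA, TCEP. Compounds added before peptide; binding 20 min at RT.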
TRPV1 potentiator = HTS Assay for Compounds that Act as Potentiators of the Vanilloid Receptor 1. potentiation, % at 8.33 µM. 0.02% of 320,000 active. TRPV1-expressing cells, Fluo-8 calcium influx, capsaicin EC20 potentiation. Transient receptor potential cation channel subfamily V member 1 (Homo sapiens), Q8NER1. AID 540277, 2011; in the data active = potentiation above about 80%; inconclusive = between about 30% and that limit; note: 0% is about no effect
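TRPV1-expressing cells were cultured overnight at 35.5C and loaded with Fluo-8 calcium dye for 40 to 90 min at room temperature. After a 10 s baseline, compound was added and calcium influx was read kinetically for 3 min (ex 480/em 520 nm).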
Numbers without * were called inactive; i = inactive; ? = inconclusive; . = no result given; [ ] = another dose, or the depositor's remark. Unless noted, calls come from the whole dose curve; as a rule, active = well fitted curve in the direction sought with a large enough effect; inconclusive = small, poorly fitted or top-dose-only effect, or another doubt; inactive = no such curve, though single readings can be large; an effect the other way counts as inactive or inconclusive.

SMILES	TRPV1 agonist	AT treatment	S-ASM inh	TSG101-PTAP inh	TRPV1 potentiator
Cc1cc(N/N=C/c2ccccc2)nc(N2CCOCC2)n1	86*	9%	2%	-1%	-13
O=C(Nc1ccncc1)Nc1cccc(Cl)c1Cl	?	1%	8%	-2%	-9
O=C(Nc1cccc2cccnc12)OC(Cl)(Cl)Cl	8	.	.	.	-10
Cc1ccn2c(NC3CCCCC3)c(-c3cccc(-c4cccc(Cl)c4)c3)nc2c1	?	25µM*	30%	.	3
CNC(=S)N/N=C/c1ccc2c(c1)OCCO2	-8	3.5µM*	-3%	-3%	3
CN1C(=O)/C(=C/c2cccc(Cl)c2)Sc2ccc(C(=O)NCc3cccnc3)cc21	-10	4%	-8%	-4%	82*
COc1ccc(C2=NN(c3ccc(C=O)cc3)C(c3ccccc3)C2)cc1 (stereo not drawn)	1	23%	i	3%	-4
C(=C\c1ccco1)/C1=NN(c2ccccc2)C(c2ccco2)C1 (stereo not drawn)	9	32µM*	i	3%	11
CCn1nc(C)c(/C=N/NC(=O)Cn2cncn2)c1C	0	3.2µM*	-5%	-2%	-9
O=C(CN1CCCCC1)Nc1nc(-c2ccc(F)c(F)c2)cs1	-1	9%	-1%	-7%	-3
N#Cc1cccc(C(=O)Nc2cc(S(=O)(=O)N3CCOCC3)ccc2N2CCCC2)c1	.	7%	6%	-7%	.
Clc1ccc(C2=NN(c3ccccc3)C(c3ccco3)C2)cc1 (stereo not drawn)	-8	25µM*	i	-3%	6
COc1ccc(C)cc1NC(=O)C1COc2ccccc2O1 (stereo not drawn)	14	9%	-2%	-7%	-3
CCN1CCN(Cc2ccc(NC(=O)c3ccc(C)c(NC(=O)c4csc(-c5ccncc5)n4)c3)cc2C(F)(F)F)CC1	-1	40µM*	2%	-6%	-17
c1ccc(C2CC(c3cccs3)=NN2c2ccccc2)cc1 (stereo not drawn)	5	20µM*	i	?	-5
Cc1cc(C)cc(NC(=O)c2ccc3c(c2)CCN3S(C)(=O)=O)c1	?	2%	-6%	-3%	-7
Oc1ccccc1C1=NN(c2ccccc2)C(c2ccc(F)cc2)C1 (stereo not drawn)	4	11%	i	0%	2
COc1ccccc1C(=O)Nc1cccc(NC(C)=O)c1	-3	-3%	-4%	1%	-22
COc1cc(NC2c3ccccc3C(=O)N2Cc2ccc3c(c2)OCO3)cc(OC)c1 (stereo not drawn)	?	15%	0%	-7%	-6
CCCCN(CCCC)C(=O)c1c[nH]c2ccc(S(=O)(=O)Nc3cccc(Cl)c3C)cc2c1=O	-3	-6%	.	.	7
CCC(=Nc1ccccc1)C1=C(O)CC(C)(C)CC1=O	9	-2%	.	.	105*
CCN(CC)S(=O)(=O)c1ccc(C(=O)Nc2ccc(Cc3ccncc3)cc2)cc1	81*	-1%	1%	1%	2
Cc1cc(C)c2c(=O)cc(C(=O)NCc3ccccc3)oc2c1	-1	35µM*	4%	0%	17
CCOC(=O)[C@H]1[C@H]2COc3ccc(OC)cc3[C@@H]2N2C(=O)c3ccccc3NC(=O)[C@@]12C	100*	7%	-5%	-6%	-7
Cc1ccc(-c2csc(NC(=O)CN3CCOCC3)n2)cc1C	95*	4%	-5%	1%	-14
SMILES	TRPV1 agonist	AT treatment	S-ASM inh	TSG101-PTAP inh	TRPV1 potentiator
COC(=O)CCc1c(C)c(C(=O)c2cc(OC)c(OC)c(OC)c2)c2ccccn12	-5	3.5µM*	-7%	-4%	22
COc1ccc(-c2nc3n(c2C)Cc2ccccc2-3)cc1	2	22µM*	7%	-7%	16
CCCn1nc(NC(=O)C2CCCO2)c2cc3ccc(C)cc3nc21 (stereo not drawn)	?	25µM*	i	2%	-14
COc1ccccc1C1CC(c2ccco2)=NN1c1ccccc1 (stereo not drawn)	-2	20µM*	i	0%	-11
CCOc1ccc(CNC(=O)CCSCc2ccccc2F)cc1OC	104*	-2%	2%	-4%	-9
CCOC(=O)[C@H]1[C@H]2COc3ccc(Br)cc3[C@@H]2N2C(=O)c3cc(Br)ccc3NC(=O)[C@@]12C	83*	8%	-7%	-1%	25
Fc1ccc(C2CC(c3cccs3)=NN2c2ccccc2)cc1 (stereo not drawn)	2	32µM*	i	1%	15
Cc1nn(Cc2ccccc2)c(C)c1/C=N/NC(=O)c1ccccc1O	5	32µM*	-5%	1%	-6
O=C(/C=C/c1cccs1)N1CCC2(CC1)Oc1ccc(F)cc1C(=O)C21CC(c2ccccc2)=NO1 (stereo not drawn)	18	3.2µM*	1%	-2%	-3
CCN(CC)c1ccc(NC(=O)COc2ccccc2C#N)cc1S(=O)(=O)Nc1ccc(OC)cc1	6	0%	-2%	0%	4
CCOC(=O)[C@H]1[C@H]2COc3ccc(Cl)cc3[C@@H]2N2C(=O)c3ccccc3NC(=O)[C@@]12C	?	17%	2%	0%	1
COCCNc1nc2c(-c3cccc(C(F)(F)F)c3)nnn2c2ccccc12	-1	-8%	359%	2%	7
CC(C)C(NC(=O)c1ccc(F)cc1)C(=O)N1CCC1 (stereo not drawn)	-1	-13%	5%	0%	5
Cc1c(NC(=O)c2cnn3c(C(F)(F)F)cc(-c4ccco4)nc23)c(=O)n(-c2ccccc2)n1C	-2	16µM*	-1%	-7%	22
Cc1ccc(C2CC(c3ccccc3)=NN2c2ccccc2)o1 (stereo not drawn)	0	20µM*	i	1%	17
CCOc1cc(/C=C2\CCCc3c2nc2ccccc2c3C(=O)O)ccc1OC	81*	-13%	34%	-1%	-6
CC1(C)CC2(CCCN(C(=S)Nc3ccccc3)C2)CCO1 (stereo not drawn)	3	20µM*	-3%	-6%	0
Cc1ccn2c(NC3CCCC3)c(-c3ccncc3)nc2c1	10	3%	13%	-7%	-10
CCOC(=O)[C@H]1[C@H]2COc3ccc(C)cc3[C@@H]2N2C(=O)c3cc(C)ccc3NC(=O)[C@@]12C	.	6%	8%	-1%	.
CCc1nc(N2CCCC(C)C2)c2oc3ccccc3c2n1 (stereo not drawn)	?	40µM*	-9%	-8%	-3
